Screens: PubChem BioAssay, National Center for Advancing Translational Sciences (NCATS)
ELG1 repair inh = qHTS screen for small molecules that inhibit ELG1-dependent DNA repair in human embryonic kidney (HEK293T) cells expressing luciferase-tagged ELG1; HEK293T ELG1-luciferase reporter, luminescence, 16 h; DNA damage induced by 5-fluorouridine; Potency, µM (highest dose often 46.1 µM), inactives show top-dose activity change, negative = inhibition, hits mostly inhibitors; 330,000 tested, 2.3% active; also: % is scaled to controls: 0 for no effect and ±100 for the full control effect; nearly all actives have a fitted effect of over 55% in size
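Cells (2,000 per well) received 5-fluorouridine plus test compound or DMSO and were incubated 16 hr at 37 °C, 5% CO2. Luciferase activity was read by luminescence 30 min after ONE-Glo addition; signal suppression marked inhibition of damage-induced ELG1 function.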
FLuc modulator = qHTS profiling assay for firefly luciferase inhibitor/activator using purifed enzyme and Km concentrations of substrates (counterscreen for miR-21 project) | Potency, µM (doses to about 57.5 µM), without a hit: at the top dose activity change, negative = inhibition, actives largely listed as inhibitors | 360,000 tested, 6.9% active | Luciferin 4-monooxygenase (Photinus pyralis), P08659 | purified FLuc, Km substrates, luminescence inhibition;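 also: plate controls were vehicle for no effect and reference inhibitor for full effect; nearly all actives have a fitted effect of over 55% in size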
Target sequence (P08659 whole entry, looked up): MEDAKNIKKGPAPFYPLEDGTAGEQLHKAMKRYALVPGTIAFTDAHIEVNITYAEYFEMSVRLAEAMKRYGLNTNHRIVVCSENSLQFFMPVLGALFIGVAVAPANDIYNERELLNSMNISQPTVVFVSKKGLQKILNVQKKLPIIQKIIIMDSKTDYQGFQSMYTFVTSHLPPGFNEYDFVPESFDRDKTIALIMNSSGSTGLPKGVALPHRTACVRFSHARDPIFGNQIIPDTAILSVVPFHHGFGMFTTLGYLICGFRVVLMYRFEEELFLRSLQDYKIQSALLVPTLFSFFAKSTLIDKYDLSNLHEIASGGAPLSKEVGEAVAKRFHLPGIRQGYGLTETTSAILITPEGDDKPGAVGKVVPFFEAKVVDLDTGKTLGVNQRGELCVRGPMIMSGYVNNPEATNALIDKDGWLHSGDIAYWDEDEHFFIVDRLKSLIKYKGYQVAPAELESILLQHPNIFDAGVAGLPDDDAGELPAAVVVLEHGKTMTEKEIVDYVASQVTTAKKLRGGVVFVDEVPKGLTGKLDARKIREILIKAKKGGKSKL
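Biochemical qHTS of compounds, final roughly 60 µM downward over six points, against 10 nM purified firefly luciferase using Km concentrations of substrates (10 uM D-luciferin, 10 uM ATP) in Tris acetate pH 7.5 buffer; luminescence output.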
Rab9 prom act = qHTS Assay for Rab9 Promoter Activators. Huh7 Rab9 promoter-luciferase reporter, luminescence, 24 h. Potency, µM (doses to about 9.22 µM), for the others: at the top dose activation, negative = inhibition, hits mostly activators. 320,000 tested, 2.8% active; also: % of control where 0% means no effect; nearly all actives have a fitted effect of over 60% in size
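Luminescence from Amplite-detected luciferase (10 minutes, ambient) reports Rab9 promoter activation. Before that, stable Rab9-luciferase Huh7 cells (1500/well, reduced-serum OP-MEM I plus 10% FBS) were exposed to compound for 24 hours at 37C.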
SMN2 splice enh = qHTS Assay for Enhancers of SMN2 Splice Variant Expression; HEK293 SMN2-luciferase splicing reporter, luminescence, 30-36 h; Potency, µM (top dose mostly 46.1 µM), without a hit: top-dose activity change, positive = activation, usual class: activators; 210,000 tested, 2.8% active; AID 1458, 2008; also: % of control where 0% means no effect; nearly all actives have a fitted effect of over 55% in size
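HEK293 cells carry an SMN2 […]–luciferase reporter in which exon 7 inclusion puts luciferase in frame. Cells were plated 10-12 h before compound addition, then incubated 30-36 h at 37C. ONE-Glo luminescence was read; sodium butyrate at 4.5 mM final served as control.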
ELG1 genotoxic = qHTS screen for small molecules that induce genotoxicity in human embryonic kidney (HEK293T) cells expressing luciferase-tagged ELG1. AID 504466, 2011. HEK293T ELG1-luciferase reporter, luminescence, 16 h. 330,000 tested, 1.3% active. Potency, µM (series often up to 46 µM), for the others: at the top dose activity change, positive = activation, usual class: activators; also: % of control where 0% means no effect; nearly all actives have a fitted effect of over 60% in size
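HEK293T cells expressing luciferase-tagged ELG1 were treated with compound or DMSO for 16 hr at 37°C. Luciferase activity was then read after 30 min with ONE-Glo at room temperature; rising signal flags genetic stress.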
NPC1 promoter act = qHTS Assay for NPC1 Promoter Activators; Huh7 NPC1 promoter luciferase reporter, 24 h; Potency, µM (series often up to 9.22 µM), for the others: at the highest dose activation, actives largely listed as activators; 320,000 tested, 2.4% active; AID 485313, 2010; also: % of control where 0% means no effect; nearly all actives have a fitted effect of over 60% in size
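Huh7 cells stably carrying NPC1 promoter–luciferase, plated in Opti-MEM with 10% FBS for 2 h, were exposed to compound in DMSO for 24 h at 37 °C; luciferase reagent was added for 10 min and luminescence read.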
Numbers without * were called inactive; ? = inconclusive; . = not tested or not shown; [ ] = another dose, or the depositor's remark. Shown are actives, neighbours in structure and some others; about 9.4% of the full set was active somewhere. Calls follow the shape of the dose curve; as a rule, active = well fitted curve in the direction sought with a large enough effect; inconclusive = small, poorly fitted or top-dose-only effect, or another doubt; inactive = no such curve, though single readings can be large; an effect the other way counts as inactive or inconclusive. Potency is read from the fitted curve at half-maximal effect.

SMILES | ELG1 repair inh | FLuc modulator | Rab9 prom act | SMN2 splice enh | ELG1 genotoxic | NPC1 promoter act
CCCCCCOc1ccc(CN2CCN(CCO)CC2)cc1 | ? | 19µM* | 4µM* | 15% | 8.2µM* | 2.2µM*
O=C1NC(=S)N(c2ccc(F)cc2)C(=O)/C1=C\c1ccoc1 | 1% | 24µM* | -6% | . | 0% | -1%
COc1ccc(CCn2c(O)c(C=NCc3cccnc3)c(=O)[nH]c2=O)cc1OC | 3% | 2% | 0% | -11% | 1% | 1%
CN(C)CCCNc1c2c(nc3ccc(Cl)cc13)CCCC2 | . | . | . | -4%[9.22 µM] | . | .
Cc1sc2ncnc(SCC(=O)Nc3ccc(S(=O)(=O)N4CCOCC4)cc3)c2c1C | ? | . | . | . | -4% | .
O=C(C1CC(c2ccc(F)cc2)=NO1)N1CCC2(CC1)OCCO2 (configuration not stated) | ? | 17µM* | ? | -28% | 21µM* | 29%
COc1ccc(C(=O)Nc2cccc(S(=O)(=O)NCc3ccco3)c2)cc1 | ? | . | . | . | -3% | .
O=C1NC(=O)C(=Cc2ccc(Sc3ccccc3)o2)C(=O)N1 | ? | 24µM* | 0% | . | ? | 1%
C=CC(C)(C)c1c2c(c(O)c3c(=O)c4ccc(O)c(O)c4oc13)C=CC(C)(C)O2 | . | . | . | -92% | . | .
COc1ccc(-c2nnc3sc(C4CCCCC4)nn23)cc1OC | 18µM* | ? | -6% | -1% | -8% | 1%
Cc1nn(C(C)(C)C)c(C)c1/C=N/OC(=O)Nc1ccc(Cl)c(Cl)c1 | -21% | 0.19µM* | -38% | . | -12% | -24%
CCOc1ccc(-c2nc3ccc(-c4nc5ccc(N6CCN(C)CC6)cc5[nH]4)cc3[nH]2)cc1 | . | . | . | 4µM* | . | .
O=c1c2ccccc2[nH]c(=S)n1-c1ccc2c(c1)OCCO2 | ? | 11µM* | ? | . | 15% | ?
O=C(Oc1ccc2ccccc2c1Cl)N1CCCC1 | ? | 12µM* | 2µM* | 13µM* | 2.1µM* | 2.8µM*
C/C(=N\Nc1ccccc1)c1c(O)[nH]c(=O)[nH]c1=O | 5.2µM* | 1% | -3% | . | 9% | -1%
CC(=O)[O-].CC(=O)[O-].O.O.O.[Pb+2] | . | . | . | 2% | . | .
CCc1ccc(NC(=O)c2cccn(Cc3cccc([N+](=O)[O-])c3)c2=O)cc1 | . | 9.5µM* | . | . | . | .
COc1ccc2nc(NC3=NCCN3)sc2c1 | ? | 5.4µM* | 2.5µM* | 10µM* | 18µM* | 2.8µM*
O=P(O)(O)c1ccccc1OCCOCCOCCOCCOc1ccccc1P(=O)(O)O | ? | ? | 3.5µM* | 24% | -6% | 4µM*
N=C(N)SCc1ccc(Cl)c2ccccc12 (tested in a mixture with another compound) | . | . | . | 1%[9.22 µM] | . | .
Nc1c2c(nc3sc4c(c13)CCCC4)CCCCC2 | ? | 1.9µM* | 2.2µM* | 8.9µM* | 14% | 2.8µM*
Cc1ccc(N2C(=O)NC(=O)/C(=C\c3cc(C)n(-c4ccc(C(=O)O)cc4)c3C)C2=O)cc1 | 7% | -4% | -5% | . | -1% | 3%
Cc1ccc(N)c(C(=O)c2ccc(Br)cc2)c1 | -3% | -16% | 4% | . | -1% | 1%
c1ccc2sc(NC3=NCCN3)nc2c1 | ? | ? | ? | ? | -4% | ?
OCCBr | . | . | . | 5% | . | .
CCCC[N+]12CCC(CC1)C(C(O)(c1ccccc1)c1ccccc1)C2 (configuration not stated) | -12% | 0% | -9% | . | -1% | -5%
